DAX1 inh-1 = DAX1 (NR0B1) inhibition, primary screen | HEK293T StAR-luciferase reporter, SF-1/DAX-1 repression relief | 370,000 tested, 1.1% active | inhibition, % at 6.8 µM | AID 652010;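 active = inhibition above the mean over all tested compounds plus 3 SD, cut at about 3.6% in these data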;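 note: higher inhibition means more luminescence from relief of DAX-1 repression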
hcDAF12 agonist = activators of H. contortus DAF-12 nuclear receptor; activation, % at 6.8 µM; 370,000 tested, 1.4% active; HEK293 hcDAF-12 lit1-tk-luc reporter, luminescence; 0% DMSO, 100% Δ7-dafachronic acid;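 active = activation above the mean of all tested compounds plus 3 SD, cut at about 5.5% in these data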
ssDAF-12 act = activators of S. stercoralis DAF-12 nuclear receptor. activation, % at 6.8 µM. AID 652126. 370,000 tested, 1% active. HEK293 ssDAF-12/GRIP1 lit1-tk-luc reporter, luminescence; % of 3 µM dafachronic acid response;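 active = activation above the mean over all tested compounds plus 3 SD, cut at about 0.9% in these data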
hgDAF12 agonist = hgDAF-12 agonism, primary luciferase screen; activation, % at 6.8 µM; 370,000 tested, 1.8% active; AID 687014; HEK293 GAL4-hgDAF12 UAS-luciferase reporter, agonist luminescence; normalized to butyrate control;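 active = activation above a cutoff set at the mean of all screened compounds plus 3 SD, cut at about 10% in these data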
DAX1 inh-2 = inhibits human nuclear receptor DAX1; P51843; HEK293 Gal4-DAX1 luciferase reporter, luminescence; inhibition, % at 6.75 µM; 340,000 tested, 0.99% active; AID 504766;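 active = inhibition above the mean over all tested compounds plus 3 SD, cut at about 4.2% in these data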;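 note: inhibition shows as a rise in luminescence from relieved DAX1 repression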
Wee1 degr inh = inhibitors of human Wee1 degradation. 220,000 tested, 1.2% active. AID 1321. HeLa Luc-Wee1K328M stability, luciferase luminescence; 100% = proteasome inhibitor MG132 effect. P30291. reporter increase, % at 5 µM;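 active = activation above the mean of all tested compounds plus 3 SD, set per screening run, cut at about 8.8% in these data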;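 note: cells exposed to compound for 20 h before luminescence read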
Target sequence (P30291 whole entry K328M): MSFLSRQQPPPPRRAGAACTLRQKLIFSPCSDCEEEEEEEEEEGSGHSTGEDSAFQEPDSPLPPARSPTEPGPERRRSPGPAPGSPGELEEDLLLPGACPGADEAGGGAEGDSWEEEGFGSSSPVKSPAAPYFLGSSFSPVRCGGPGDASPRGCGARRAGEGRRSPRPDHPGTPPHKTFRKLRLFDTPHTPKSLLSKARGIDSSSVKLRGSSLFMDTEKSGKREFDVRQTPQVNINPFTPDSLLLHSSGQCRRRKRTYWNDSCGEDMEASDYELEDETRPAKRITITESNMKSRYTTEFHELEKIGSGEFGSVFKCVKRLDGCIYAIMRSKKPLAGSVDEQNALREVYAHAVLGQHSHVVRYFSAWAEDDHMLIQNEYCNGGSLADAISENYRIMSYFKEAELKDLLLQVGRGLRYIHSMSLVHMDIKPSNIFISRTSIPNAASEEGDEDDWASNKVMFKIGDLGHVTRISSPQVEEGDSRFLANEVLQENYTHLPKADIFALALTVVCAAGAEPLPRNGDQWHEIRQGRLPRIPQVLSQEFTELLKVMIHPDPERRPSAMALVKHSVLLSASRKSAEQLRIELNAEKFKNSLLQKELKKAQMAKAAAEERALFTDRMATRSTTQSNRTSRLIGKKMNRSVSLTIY
Numbers stand for hits; – = inactive; · = no result shown. A selection: hits, their analogues and other compounds. The true share with any hit is near 4.6%.

SMILES | DAX1 inh-1 | hcDAF12 agonist | ssDAF-12 act | hgDAF12 agonist | DAX1 inh-2 | Wee1 degr inh
Cc1ccc(NC(=O)C(C)N2C(=O)c3ccccc3S2(=O)=O)cc1Cl (centres undefined) | – | – | – | – | – | ·
O=C(Nc1nc2ccc(Cl)cc2s1)C1CC1 | – | – | – | – | – | ·
COc1cc2c(OC(C)=O)c3c(c(-c4ccc5c(c4)OCO5)c2cc1OC)C(=O)OC3 | – | – | – | – | – | –
Cc1ccc(CNC(=O)Nc2cccs2)cc1 | – | – | – | – | – | 9.1
Cc1cc2c(SCC(=O)Nc3cccc(O)c3)ncnc2s1 | – | 6.4 | 1.4 | – | – | ·
Cc1ccc(CSc2nnc(-c3ccccn3)n2Cc2cccs2)cc1 | – | – | – | – | · | ·
O=C(c1ccc2nc(Cc3cccc(Cl)c3)oc2c1)N1CCOCC1 | 3.9 | 6.0 | – | – | – | ·
Cc1cc(C)nc(NC(=O)CSc2nc3cc(Cl)ccc3s2)n1 | – | – | – | – | – | –
Cc1cc(NC(=O)CCC(=O)N(CC(=O)NCC2CCCO2)c2ccc(F)c(Cl)c2)no1 (centres undefined) | – | – | – | – | 4.2 | ·
CN(CCOc1ccccc1)C(=O)c1cc(S(=O)(=O)N2CCOCC2)c(Cl)cc1Cl | – | – | – | – | – | ·
Cc1cc(C)cc(NC(=O)Nc2ccc3c(c2)CCC3)c1 | – | – | – | – | – | ·
CC(=O)c1cc(-c2cccc(Cl)c2O)c(=O)n2c1CCC2 | – | – | – | – | · | ·
COCCNC(=O)C1CCCN(C(=O)c2sccc2C)CC1 (centres undefined) | – | – | – | – | · | ·
CC(NC(=O)NC(=O)c1ccc(Cl)cc1)c1ccccc1 (centres undefined) | – | – | – | – | – | ·
O=C(Nc1ccc(N2CCOCC2)c(Cl)c1)c1ccccc1F | 3.7 | – | – | – | – | –
CC(/C=N/NC(=O)c1ccccc1F)c1ccccc1 (centres undefined) | – | – | – | 11 | 6.6 | –
COc1ccc(-c2nc3c4ccccc4ccn3c2Cc2ccsc2)cc1OC | – | 6.4 | – | – | · | ·
Cc1ccc(S(=O)(=O)Nc2cccc(C(=O)NCC(c3ccco3)N3CCCC3)c2)cc1F (centres undefined) | – | – | – | – | – | ·
COc1ccc(C2=NNC(=O)CC2)cc1 | – | – | – | – | – | –
CCCCCCCCS(=O)C1CS(=O)(=O)CC1O (centres undefined) | – | – | – | – | 4.7 | –
CCCCCn1nnc2c(=O)oc3ccccc3c21 | – | – | 1.1 | – | – | –
CCN1C(=O)Nc2cccc3cccc1c23 | – | – | – | – | 4.8 | ·
Nc1cccnc1Oc1ccccc1F | – | – | – | – | – | –
O=C(Nc1ccccc1Cl)c1cc(C2CCCN(C(=O)c3ccccc3)C2)on1 (centres undefined) | – | – | – | – | · | ·
CSCc1ccc(C(=O)NCc2ccc(C)cc2)cc1 | – | – | – | – | – | –
SMILES | DAX1 inh-1 | hcDAF12 agonist | ssDAF-12 act | hgDAF12 agonist | DAX1 inh-2 | Wee1 degr inh
CCOc1ccc(CN(C)CC(=O)Nc2ccccc2C(=O)NC2CC2)cc1 | – | – | – | – | – | ·
Cc1onc(-c2c(Cl)cccc2Cl)c1C(=O)N1CCCc2ccccc21 | – | – | – | – | – | –
Oc1ccc(Oc2ccccc2F)c2cccnc12 | · | 5.7 | – | – | · | ·
CCOc1ccc(CCNC(=O)COC(=O)Cc2c[nH]c3ccccc23)cc1OCC | – | – | 1.3 | – | – | ·
OC[C@@H]1CN(Cc2ccc(F)cc2)C[C@H](n2cnc3c(NCc4ccc(F)cc4)ncnc32)O1 | – | – | – | – | · | ·
CCn1c(CNC(=O)c2ccc(Cl)cc2)nnc1SCC(=O)N1CCOCC1 | 4.5 | – | – | – | – | ·
CCn1c(CC(=O)Nc2ccc(F)cc2)nnc1SCC(=O)NC1CCCC1 | – | – | – | – | 4.8 | ·
Cc1ccc(C(=O)NCC(=O)OCc2nc3sc(C)c(C)c3c(=O)[nH]2)cc1 | – | – | – | – | · | ·
Cc1ccc2nc(-c3cccc(Br)c3)c(Cc3cccc(F)c3)n2c1 | 4.3 | – | – | 10.8 | · | ·
Cc1ccccc1OCCn1cc(C(=S)N2CCCC2)c2ccccc21 | – | – | – | – | – | –
O=C(Nc1ccc(N2CCCC2)cc1)c1cccc(Cl)c1 | – | 6.0 | – | 12.4 | – | ·
O=C(N/N=C1\CC(c2ccccc2)Oc2ccccc21)c1ccccn1 (centres undefined) | 3.8 | – | – | – | – | –
Cc1cc(F)ccc1C(O)c1ncc(-c2ccccc2F)[nH]1 (centres undefined) | – | – | – | – | · | ·
C[C@@H]1CN([C@@H](C)CO)C(=O)CCCn2nncc2CO[C@H]1CN(C)Cc1ccccc1 | – | – | – | – | – | ·
Cc1nc2sc(-c3ccccc3)cc2c(=O)n1-n1cccc1 | – | – | – | 11 | – | –
COc1ccc(CC(=O)N(C)CC(=O)Nc2ccc(F)cc2)cc1S(=O)(=O)N1CCOCC1 | – | – | – | – | – | ·
CCN1C(=O)/C(=C\c2cccn2-c2ccc([N+](=O)[O-])cc2)N(CC)C1=S | – | – | – | – | – | 9.5
O=C(Nc1nc2ccsc2c(=O)s1)c1ccc(F)cc1Cl | – | – | – | – | 7.8 | –
COC(=O)c1cc(-c2ccc(C)cc2)n[nH]1 | – | – | – | – | – | –
O=C(c1ccccc1F)N1CCN(c2ccc([N+](=O)[O-])c(N3CCOCC3)c2)CC1 | – | – | – | – | 5.8 | –
CCOC(=O)NC(=O)CSc1ccc(S(=O)(=O)N(C)C2CCCCC2)cn1 | – | – | – | – | – | ·
Clc1ccc(C(c2cccs2)N2CCNCC2)cc1 (centres undefined) | – | – | – | – | – | ·
COc1ccc(C(=O)Nc2ccncc2)c(OC)c1 | – | – | – | – | – | –
Cn1c(CNC(=O)c2ccc(Cl)cc2)nnc1SCC(=O)NC1CCCC1 | – | – | – | – | 6.5 | ·
O=C(COC(=O)/C=C/c1ccco1)Nc1cc(S(=O)(=O)N2CCOCC2)ccc1Cl | – | – | – | – | – | ·
SMILES | DAX1 inh-1 | hcDAF12 agonist | ssDAF-12 act | hgDAF12 agonist | DAX1 inh-2 | Wee1 degr inh
CCOc1ccc(-c2n[nH]c(=S)o2)cc1 | – | – | – | – | – | –
O=C(Nc1ccc(Br)cc1Br)Nc1cccc2[nH]c([C@@H]3O[C@H](CO)[C@@H](O)[C@H](O)[C@H]3O)nc12 | – | – | 0.9 | – | · | ·
COc1ccc(/C=C2\SC(=O)N(CC(=O)Nc3ccc(F)cc3)C2=O)cc1O | – | – | – | – | – | ·
O=C(c1ccoc1)N1CCN(c2cc(-c3ccco3)nc3cc(-c4ccco4)nn23)CC1 | · | – | – | – | · | ·
COc1oc(-c2ccccc2C)nc1C(F)(F)F | – | – | – | – | – | –
O=C1NC(=O)c2c(Br)c(Br)c(Br)c(Br)c21 | – | – | 1.0 | – | – | ·

High-throughput results: PubChem BioAssay, The Scripps Research Institute Molecular Screening Center
